Test [1] is described as follows: qHTS assay to identify small molecule agonists of the estrogen receptor alpha (ER-alpha) signaling pathway in the presence of an antagonist - cell viability counter screen (AID 1259386).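 Note: cells exposed to compounds for 22 h at 37 °C before the viability read; nearly all actives have a fitted effect of over 30% in size.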 Note: potency is the fitted concentration of half-maximal effect. The essentials: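 Cell viability in VM7Luc4E2 cells (endogenous full-length ER-alpha) measured by CellTiter-Fluor fluorescence in the same wells as the luciferase screen. Cells pre-cultured 5 days in charcoal-stripped serum, then treated 22 h with compounds at 15 concentrations plus 10.0nM ICI-182,780.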

Test [2] in a line: qHTS assay to identify small molecule antagonists of the progesterone receptor (PR) signaling pathway - cell viability counter screen (AID 1346798). Note: nearly all actives have a fitted effect of over 50% in size. Note: potency is the fitted concentration of half-maximal effect. The essentials: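 CellTiter-Glo luminescence; PR-UAS-bla HEK293T, 3,000 cells/well; compound + R5020, 16 hr, 37C/5% CO2; 30 min RT before read.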
Test [3] in a line: qHTS assay to identify small molecule agonists of the progesterone receptor (PR) signaling pathway - cell viability counter screen (AID 1346799; calls by dose curve; note: nearly all actives have a fitted effect of over 45% in size; note: potency is the fitted concentration of half-maximal effect). The essentials: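 In parallel with the beta-lactamase readout, cytotoxicity toward PR-UAS-bla HEK293T cells was measured by CellTiter-Glo luminescence following 16 hr compound incubation in 2% charcoal-stripped FBS medium.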
Test [4] in a line: qHTS assay to identify small molecule antagonists of the TGF-beta/Smad signaling pathway - cell viability counter screen (AID 1346824). Note: nearly all actives have a fitted effect of over 50% in size. Note: potency is the fitted concentration of half-maximal effect. The essentials:
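SBE-bla HEK 293T cells were plated overnight at 37 C, then given compounds in DMSO plus TGF-beta1 (added as 0.25 ng/mL solution) for 5 hr. After the bla read, CellTiter-Glo was added to the same wells and luminescence read after 30 min at room temperature.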

Test [5] can be described thus: qHTS assay to identify small molecule agonists of the TGF-beta/Smad signaling pathway - cell viability counter screen (AID 1346829). Note: nearly all actives have a fitted effect of over 45% in size. Note: potency is the fitted concentration of half-maximal effect. Put shortly: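 Cytotoxicity counter screen: CellTiter-Glo luminescence (30 min, room temperature) measured in the SBE-bla HEK 293T reporter wells after 5 hr compound treatment at 37 C and the 2 hr substrate step.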
Test [6] is described as follows: qHTS assay to identify small molecule agonists of the TGF-beta/Smad signaling pathway (AID 1346859; active = well fitted activation curve with a large enough effect in the signal ratio in the repeat runs, not every such curve was filed as active; the % refers to the signal ratio; note: series mostly up to about 77 µM). The essentials:
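After overnight seeding, SBE-bla HEK 293T cells are dosed with compounds in DMSO and kept 5 hr at 37 C, 5% CO2. LiveBLAzer-type FRET substrate is then applied for 2 hr at room temperature.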

Test [7] addresses Progesterone receptor (Homo sapiens) (UniProt P06401). Nature of the test: qHTS assay to identify small molecule antagonists of the progesterone receptor (PR) signaling pathway (AID 1346795; active = well fitted inhibition curve with a large enough effect in the signal ratio in the repeat runs, not every such curve was filed as active; the % refers to the signal ratio; note: potency is the fitted concentration of half-maximal effect). The essentials:
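Fluorescence intensity measured 2 hr after adding beta-lactamase FRET substrate to PR-UAS-bla HEK293T cells that had been co-treated 16 hr with compound and 1 nM R5020 (final concentration) in 2% charcoal-stripped FBS.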

Test [8] shares this target. In words: qHTS assay to identify small molecule agonists of the progesterone receptor (PR) signaling pathway (AID 1346784; calls by dose curve; note: nearly all actives have a fitted effect of over 30% in size; note: potency is the fitted concentration of half-maximal effect). The essentials: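 Fluorescence from LiveBLAzer B/G FRET substrate cleavage (2 hr, RT) reported PR activation in PR-UAS-bla HEK 293T cells treated 16 hr at 37C/5% CO2 with compounds; medium contained 2% charcoal-stripped FBS.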
Test [9] deals with Thyrotropin-releasing hormone receptor (Homo sapiens) (UniProt P34981). Nature of the test: qHTS assay to identify small molecule antagonists of the thyrotropin-releasing hormone receptor (TRHR) signaling pathway (AID 1346877; active = well fitted inhibition curve with a large enough effect in the repeat runs, not every such curve was filed as active; note: potency is the fitted concentration of half-maximal effect). The essentials:
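TRHR-expressing HEK293 cells loaded with calcium dye for 2 h at 37 C; compounds pre-incubated 5 min at room temperature before TRH challenge at 1 nM final. Intracellular calcium fluorescence read kinetically for 3 min; 15 concentrations in triplicate.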

For test [10] the target is unchanged. In words: qHTS assay to identify small molecule agonists of the thyrotropin-releasing hormone receptor (TRHR) signaling pathway (AID 1346891; calls by dose curve; note: series mostly up to about 58 µM). The essentials:
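Compounds were tested as agonists at 15 concentrations, in triplicate, on TRHR-Hek293 cells; calcium-sensitive dye fluorescence was recorded for 3 min following addition.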

SMILES strings stand for the structures. Where “and” joins values, the source holds several entries; their conditions need not be identical. Identical values can stand only once. Records with an inconclusive call do not appear. More than one record can exist for a structure, and the calls need not agree. Calls of active or inactive are those of the source. Unless noted, calls come from the whole dose curve; as a rule, active = well fitted curve in the direction sought with a large enough effect in the repeat runs; inconclusive = weak or mixed curves; inactive = no such curve, though single readings can be large; an effect the other way counts as inactive or inconclusive.

We go through 34 molecules from PubChem BioAssay (Tox21).

Sequence of Progesterone receptor (Homo sapiens) (P06401 whole entry, looked up): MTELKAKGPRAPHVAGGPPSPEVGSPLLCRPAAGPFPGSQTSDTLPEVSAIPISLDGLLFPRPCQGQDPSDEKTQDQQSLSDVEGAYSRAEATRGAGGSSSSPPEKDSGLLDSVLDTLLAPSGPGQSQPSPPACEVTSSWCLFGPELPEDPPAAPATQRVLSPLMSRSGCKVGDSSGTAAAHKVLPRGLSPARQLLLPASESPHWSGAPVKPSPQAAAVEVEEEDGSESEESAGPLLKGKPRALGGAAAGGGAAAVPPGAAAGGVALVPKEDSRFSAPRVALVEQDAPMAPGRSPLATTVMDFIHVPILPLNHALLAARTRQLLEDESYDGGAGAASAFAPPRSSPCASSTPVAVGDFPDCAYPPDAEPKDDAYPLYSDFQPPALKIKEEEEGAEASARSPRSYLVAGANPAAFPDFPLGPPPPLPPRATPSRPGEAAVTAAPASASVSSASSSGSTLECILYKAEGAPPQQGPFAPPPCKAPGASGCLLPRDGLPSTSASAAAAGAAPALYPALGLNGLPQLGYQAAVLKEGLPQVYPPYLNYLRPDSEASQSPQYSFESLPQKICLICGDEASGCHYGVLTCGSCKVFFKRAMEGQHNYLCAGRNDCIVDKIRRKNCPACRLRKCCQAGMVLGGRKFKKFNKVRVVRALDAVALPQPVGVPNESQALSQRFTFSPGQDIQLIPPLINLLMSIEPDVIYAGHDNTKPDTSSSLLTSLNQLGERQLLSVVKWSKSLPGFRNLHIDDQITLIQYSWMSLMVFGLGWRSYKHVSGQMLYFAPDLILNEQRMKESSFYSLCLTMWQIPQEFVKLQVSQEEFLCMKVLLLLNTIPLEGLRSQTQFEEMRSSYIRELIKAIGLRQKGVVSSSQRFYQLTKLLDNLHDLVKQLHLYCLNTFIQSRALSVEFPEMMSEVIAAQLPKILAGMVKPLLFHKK
Sequence of Thyrotropin-releasing hormone receptor (Homo sapiens) (P34981 whole entry, looked up): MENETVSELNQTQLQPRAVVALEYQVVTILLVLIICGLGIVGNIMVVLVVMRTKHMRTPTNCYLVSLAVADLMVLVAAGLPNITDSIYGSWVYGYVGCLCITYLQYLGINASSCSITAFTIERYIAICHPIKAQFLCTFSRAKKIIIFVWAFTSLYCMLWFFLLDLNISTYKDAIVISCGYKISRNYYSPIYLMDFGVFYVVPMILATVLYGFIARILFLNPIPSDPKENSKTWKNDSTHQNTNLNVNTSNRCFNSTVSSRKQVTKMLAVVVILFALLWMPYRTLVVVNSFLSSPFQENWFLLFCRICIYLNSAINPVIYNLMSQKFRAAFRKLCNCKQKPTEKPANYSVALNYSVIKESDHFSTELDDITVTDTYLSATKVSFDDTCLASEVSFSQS

With `[Cl][Sn]([c]1ccccc1)([c]1ccccc1)[c]1ccccc1`, the Potency in test [1] was 11.6 µM (active); in test [2], 1.3 µM (active); in test [3], 1.64 µM (active); in [4] it was 2.61 µM (active); in test [5] it was 2.61 µM (active).
For `CC(=O)[O-].[Tl+]`, the Potency result in [1], in test [2], in test [3], in test [4] and in test [5] was “inactive” in each case. Further, in test [6], the molecule was called inactive.
For `CC(Cc1ccc(C(C)(C)C)cc1)CN1C[C@@H](C)O[C@@H](C)C1` (stereo partly drawn), the Potency result in test [1], in test [7], in [4] and in [5] was “inactive” throughout. Also, the result in test [6] was inactive.
On to `CC1(c2ccc(Oc3ccccc3)cc2)OC(=O)N(Nc2ccccc2)C1=O` (stereo not drawn), for which, in test [1], the Potency is 30.8 µM (active). Moreover, the Potency entry in test [8], in test [5], in [9] and in [10] was “inactive” throughout.
Turning to `CC(C)[C@H](C(=O)OC(C#N)c1cccc(Oc2ccccc2)c1)c1ccc(OC(F)F)cc1` (stereo partly drawn), the Potency result in test [1], in test [8], in test [4], in test [5], in test [9] and in [10] was “inactive” throughout.
Consider `CC(=O)[O-].CC(=O)[O-].O.O.[Cd+2]`, for which the Potency in test [1] is 60.3 µM (active); in test [7] it was 0.603 µM (active); in [2] it was 19.1 µM (active); in [3] it was 15.1 µM (active). In addition, the outcome in [6] was inactive.
As for `CN(C)C(=S)S`, the Potency result in test [1], in [4] and in test [5] was “inactive” each time. In addition, the Potency in test [2] was 15.7 µM (active) and 17.2 µM (active); in test [3] it was “inactive and 13.7 µM (active)”. In addition, the molecule was called inactive in [6].
As to `N#Cc1ccccc1N`, the Potency result in [1], in test [2], in test [3], in [4], in test [5] and in test [9] was “inactive” throughout. Besides, in [10], the Potency result was “inactive”. Besides, in [6], the call was inactive.
Take `CCCCN(CCCC)C(=S)[S-].CCCCN(CCCC)C(=S)[S-].[Zn+2]`: the Potency was 24.3 µM (active) in test [1], 12.2 µM (active) in test [7] and 43.2 µM (active) in [2]. Also, the Potency result in [4] and in [5] was “inactive” throughout. Besides, in test [6], the molecule was called inactive.
Regarding `CN(C)S(=O)(=O)N(SC(F)(Cl)Cl)c1ccccc1`, the Potency result in test [1] and in [10] was “inactive” in each case. Moreover, the values for the Potency in [7], in test [2] and in test [9] were 48.6 µM (active), 61.1 µM (active) and 12 µM (active), respectively.
In the case of `N#C/C=C/c1ccccc1`, the Potency result in test [1], in [7], in test [2], in test [3], in test [4] and in test [5] was “inactive” each time. Further, the outcome in test [6] was inactive.
In the case of `O=c1[nH]c2ccccc2n1C1CCN(CCCC(c2ccc(F)cc2)c2ccc(F)cc2)CC1`, the Potency is 54.5 µM (active) in [1]; 26.6 µM (active) in test [7]; 30.6 µM (active) in [2]; 49 µM (active) and inactive in test [5]. In addition, the outcome in test [6] was inactive.
For `CC(=O)/C=C/c1ccc2c(c1)OCO2`, the Potency result in [1], in [8] and in test [4] was “inactive” throughout. Also, the result in test [6] was inactive.
On to `S=C=Nc1cccc2ccccc12`, for which the Potency in test [1] was 60.5 µM (active); in test [7], 67.9 µM (active). Further, the Potency result in [4], in test [5], in [9] and in test [10] was “inactive” in each case. For the same molecule, the outcome in [6] was inactive.
Regarding `O=C(O)c1cc[c]([Hg][Cl])cc1`, the Potency result in test [1], in [4], in test [5] and in [10] was “inactive” in each case. For the same molecule, the Potency in [7] was 15.4 µM (active).
For `CC1(C)CN=C(NN=C(/C=C/c2ccc(C(F)(F)F)cc2)/C=C/c2ccc(C(F)(F)F)cc2)NC1`, the Potency was 43.3 µM (active) in test [1]; 38.6 µM (active) in test [2]; 21.7 µM (active) in [3]; 38.9 µM (active) in test [4]; 34.7 µM (active) in test [5].
Take `CCOC(=O)OC1=C(c2cc(C)ccc2C)C(=O)NC12CCC(OC)CC2` (stereo not drawn): the Potency entry in [1], in [7], in test [2], in test [3], in test [4] and in test [5] was “inactive” each time. Besides, in [10], the Potency entry is “inactive”. For the same molecule, the outcome in test [6] was inactive.
For the molecule `CC(c1ccc(O)cc1)c1ccc(O)cc1`, the Potency result in test [1], in [4], in test [5], in [9] and in [10] was “inactive” in each case. For the same molecule, the Potency in test [7] is 6.86 µM (active). The molecule was called inactive in test [6].
For `CCCCCCCCCCCCBr`, the Potency result in test [1], in [8], in test [4], in [5], in [9] and in [10] was “inactive” in each case. Besides, the call in [6] was inactive.
For `CCOc1cc(C(C)(C)C)ccc1C1COC(c2c(F)cccc2F)=N1` (stereo not drawn), the Potency entry in test [1], in test [5], in [9] and in test [10] was “inactive” in each case. Moreover, the Potency in test [7] was 23.4 µM (active); in test [2], 37.1 µM (active). Further, in test [6], the molecule was called inactive.
Take `Nc1ccccc1C(=O)OC/C=C/c1ccccc1`: the Potency result in test [1], in [2], in test [3], in test [4], in test [5] and in test [10] was “inactive” in each case. In addition, in test [7], the Potency was 27.4 µM (active). In addition, in [6], the outcome was inactive.
For the molecule `O=C(O)C1C2CCC(O2)C1C(=O)O` (stereo not drawn), the Potency result in test [1], in [8], in test [4], in test [9] and in [10] was “inactive” throughout.
Consider `CC(C)(C)C(O)C(Oc1ccc(-c2ccccc2)cc1)n1cncn1` (stereo not drawn), for which the Potency result in [1], in [4], in [5] and in test [10] was “inactive” in each case. In test [7], the Potency was 61.1 µM (active). Further, in test [6], the result was inactive.
Regarding `CCN(CC)C(=S)[S-].CCN(CC)C(=S)[S-].[Zn+2]`, the Potency was 12.1 µM (active) in test [1]; 1.08 µM (active) in test [7]; 1.21 µM (active) in test [2]; 12.2 µM (active) in test [4]; 38.6 µM (active) in test [5]. The molecule was called inactive in [6].
Turning to `CC(C)CC(C)Nc1ccc(Nc2ccccc2)cc1` (stereo not drawn), the Potency is 60.1 µM (active) in test [1] and 47.7 µM (active) in test [7]. For the same molecule, in [6], the outcome was inactive. Also, the Potency entry in test [9] and in [10] was “inactive” each time.
For `COP(=S)(OC)Oc1cc(Cl)c(Br)cc1Cl`, the Potency entry in test [1], in test [8], in test [4], in [5] and in [10] was “inactive” in each case. Moreover, the molecule was classed as inactive in [6].
As to `Clc1ccc(C(c2ccc(Cl)cc2)C(Cl)(Cl)Cl)cc1`, the Potency result in test [1], in test [2], in test [4] and in test [10] was “inactive” each time. Moreover, the Potency in [7] was 7.7 µM (active) and 5.96 µM (active); in [5], 55.3 µM (active) and inactive. The result in test [6] was inactive.
Take `CC(C)CC(C)(c1ccc(O)cc1)c1ccc(O)cc1`: the Potency entry in test [1], in test [4], in test [5] and in test [10] was “inactive” each time. Moreover, the Potency in test [7] is 6.11 µM (active). Also, the molecule was called inactive in test [6].
For the molecule `Oc1ccc(C(c2ccc(O)cc2)(C(F)(F)F)C(F)(F)F)cc1`, the Potency result in [1], in [4], in test [5] and in test [10] was “inactive” in each case. The Potency in test [7] was 13.6 µM (active). Besides, the molecule was called inactive in test [6].
For the molecule `CC(C)Oc1cccc(NC(=O)c2ccccc2C(F)(F)F)c1`, the Potency entry in test [1], in test [5], in test [9] and in test [10] was “inactive” in each case. For the same molecule, the Potency in test [8] is 1.22 µM (active).
Turning to `C=CC(=O)OCCCCOC(=O)C=C`, the Potency result in [1], in test [7], in [2], in test [3], in test [4] and in test [5] was “inactive” in each case. Further, the Potency entry in test [9] and in [10] was “inactive” each time.
For `CCC[CH2][Sn]([CH2]CCC)([CH2]CCC)[O]C(=O)c1ccccc1`, the Potency in [1] was 10.9 µM (active); in [2], 2.17 µM (active); in [3], 2.43 µM (active); in test [4], 3.47 µM (active); in test [5] it was 2.45 µM (active).
With `Clc1ccc(CCC(Cn2ccnc2)Sc2c(Cl)cccc2Cl)cc1` (stereo not drawn), the Potency result in test [1] and in [4] was “inactive” each time. In addition, the results for the Potency in test [2] and in test [3] were 11.9 µM (active) and 21.1 µM (active), respectively.
For the molecule `Clc1ccc(C(Cl)(Cl)Cl)c(Cl)c1`, the Potency result in test [1], in [7], in [4], in test [5] and in [10] was “inactive” each time. Further, in [2], the Potency is 48.9 µM (active). Also, the molecule was called inactive in test [6].
